High-throughput results from PubChem.
Only some compounds are listed: those with a hit (about 7% of all), similar ones and a draw of the others.
USP28 inh: inhibitors of human USP28 deubiquitinase; AID 1645857, 2021; inhibition, % at 25 µM; Ubiquitin carboxyl-terminal hydrolase 28 (Homo sapiens), Q96RU2; purified USP28, Ub-rhodamine cleavage fluorescence, 30 min; 3% of 47,000 active
Target sequence (Q96RU2 whole entry, looked up): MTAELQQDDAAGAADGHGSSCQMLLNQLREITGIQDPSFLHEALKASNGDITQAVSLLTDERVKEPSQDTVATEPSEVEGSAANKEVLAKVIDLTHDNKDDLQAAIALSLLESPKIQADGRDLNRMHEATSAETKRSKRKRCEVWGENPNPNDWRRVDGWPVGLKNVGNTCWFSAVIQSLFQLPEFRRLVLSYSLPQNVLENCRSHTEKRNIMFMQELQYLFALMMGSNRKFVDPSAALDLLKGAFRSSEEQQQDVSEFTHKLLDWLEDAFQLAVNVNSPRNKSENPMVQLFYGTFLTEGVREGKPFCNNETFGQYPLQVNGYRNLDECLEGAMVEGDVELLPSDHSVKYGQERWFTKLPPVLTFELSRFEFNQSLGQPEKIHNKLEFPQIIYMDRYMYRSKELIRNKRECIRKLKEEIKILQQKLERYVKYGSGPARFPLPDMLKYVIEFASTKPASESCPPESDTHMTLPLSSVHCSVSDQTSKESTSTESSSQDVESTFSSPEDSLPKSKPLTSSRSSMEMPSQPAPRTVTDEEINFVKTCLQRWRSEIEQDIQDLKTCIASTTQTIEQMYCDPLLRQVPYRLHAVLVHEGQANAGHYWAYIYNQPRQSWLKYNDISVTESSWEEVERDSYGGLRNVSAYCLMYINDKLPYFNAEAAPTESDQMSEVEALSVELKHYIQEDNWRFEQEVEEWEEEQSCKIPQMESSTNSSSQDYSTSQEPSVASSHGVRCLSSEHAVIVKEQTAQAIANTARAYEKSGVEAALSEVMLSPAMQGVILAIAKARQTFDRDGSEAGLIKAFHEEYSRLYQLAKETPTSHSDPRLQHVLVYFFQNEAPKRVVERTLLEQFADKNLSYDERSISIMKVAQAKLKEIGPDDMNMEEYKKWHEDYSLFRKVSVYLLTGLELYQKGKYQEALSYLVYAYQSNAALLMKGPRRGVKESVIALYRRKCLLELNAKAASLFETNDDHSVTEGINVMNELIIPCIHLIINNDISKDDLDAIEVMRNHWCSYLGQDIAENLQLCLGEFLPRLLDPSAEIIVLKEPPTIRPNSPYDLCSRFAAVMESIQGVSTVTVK
USP30 block: inhibitors of human USP30 deubiquitinase. inhibition, % at 25 µM. purified USP30, Ub-rhodamine cleavage fluorescence. AID 1645860, 2021. 5.3% of 47,000 active. Ubiquitin carboxyl-terminal hydrolase 30 (Homo sapiens), Q70CQ3
* marks the source's active call; other numbers are inactive results; i = inactive. Cut-off read from the data, not from the text of the source: active = inhibition above about 30%; inactive = the rest.

SMILES	USP28 inh	USP30 block
Cc1ccc(F)c(NS(=O)(=O)c2c(C)nc3sc(C)nn23)c1	-0.2	0.7
CC1(C)Oc2ccc(C(=O)N3CCC([C@@H]4NC(=O)N[C@H]5OCCC[C@H]54)CC3)cc2NC1=O	7.5	31.8*
COc1ccc(CNC(=O)c2ccc(N3C(=O)[C@@H]4Cc5ccccc5CN4C3=O)cc2)cc1	-15.6	-7.1
COc1ccc2c(c1)C/C(=C/c1ccc(OC)cc1OC)CC2=O	4.2	13.8
Cc1cccc(S(=O)(=O)N2CCC(c3nc4cccnc4n3C)C2)c1 (stereo not given)	7.3	21.7
CC(C)CCN1Cc2c(C(=O)Nc3ccccc3)ncn2-c2ccccc2S1(=O)=O	-10.6	-12.9
O=C(c1ccc(N2CCc3ccccc32)s1)N1CCC(N2CCCCC2)CC1	34.6*	0.6
COC1=CC(=O)c2c(O)c3c(c(C)c2C1=O)C[C@@]1(O)[C@H](O[C@H]2CC[C@H](O[C@H]4C[C@@](C)(O)[C@H](OC(=O)c5c(C)ccc(C)c5O)[C@H](C)O4)[C@@H](C)O2)C(=O)C(C(C)=O)=C(O)[C@@]1(O)C3=O	62.7*	-79.2
Cn1ccc(-c2nc3ccccc3[nH]2)n1	-4.4	13.4
O=C(NCCN1CCCCC1)C1CCN(c2cnc3nccnc3c2)CC1	-121.8	-385.8
CC(C)c1nc(C2CCCN2C(=O)c2cc(C3CC3)[nH]n2)no1 (stereo not given)	1.4	11.5
CC(C)Oc1ccc(S(=O)(=O)N2CCOCC2)cc1NCC(=O)Nc1ccc(C(C)(C)C)cc1	10.8	33.2*
O=C(C1CCCN(S(=O)(=O)N2CCOCC2)C1)N1CCN(c2ncccn2)CC1 (stereo not given)	3.3	11.0
CCc1ccc(N(C(=O)CCN2CCc3ccccc32)C(C(=O)NCc2ccccc2)c2ccc(F)cc2)cc1 (stereo not given)	-26.8	-100.8
CC(=O)N[C@@]12CN(CC(=O)Nc3cc(C)ccc3F)CC[C@@H]1[C@@H](c1ccccc1)N(C)C2	2.4	12.1
COc1ccc(CCNC(=O)c2noc3c2CCc2sccc2-3)cc1OC	75.5*	-1.0
COc1ccc(NC(=O)N2CCN(C3=CC4=NC(C)CN4C=N3)CC2)c(C)c1 (stereo not given)	-3.7	-3.5
Cc1ccc(Cl)cc1NC(=O)c1cccc(-n2cnnn2)c1	-13.4	7.7
O=[N+]([O-])c1cccc(-c2noc(CSc3ccccc3)n2)c1	66.9*	23.6
Cc1cccc(C(=O)Nc2ccc3c(c2)C(=O)N(C)c2ccccc2O3)c1	46.8*	16.0
Cc1ccc(NC(=O)c2ccn(COc3ccc(Cl)c(C)c3)n2)nc1	-6.3	22.3
Cc1ccc2[nH]c3c(=O)n(CCc4ccc(O)cc4)cnc3c2c1	42.8*	93.4*
O=C(COC(=O)c1ccc2c(c1)S(=O)(=O)N=C1CCCCCN12)NCCc1ccc(F)cc1	1.6	4.9
CCC(=O)Nc1cccnc1-c1ccc(C(=O)Nc2ccc(C)cc2C)cc1	26.0	-8.0
Cc1ccc(C)c(NC(=O)CN2CC[C@@]3(O)CCCC[C@H]3C2c2ccc(F)cc2)c1 (stereo not given in full)	-17.1	-76.6
SMILES	USP28 inh	USP30 block
COCCNc1nc2c(-c3cccc(C(F)(F)F)c3)nnn2c2ccccc12	11.3	31.6*
Cc1ccccc1-c1nc(Cn2ccnc2C)no1	32.4*	14.4
C[C@]12C(=O)N(c3ccccc3C(=O)NC3CCCC3)C(=O)N1CCc1c2[nH]c2ccccc12	0.0	25.7
Cn1cc(CN2CCC3(CC2)CN(c2cccnc2)c2ccccc23)cn1	-6.1	-25.5
CCOc1ccccc1N(C(=O)c1ccc2c(c1)OCCO2)C(C(=O)NC1CCCCC1)c1ccc(O)cc1 (stereo not given)	-21.5	-7.9
COc1ccc2nc(SCC(=O)Nc3ccc(NC(C)=O)cc3)n(S(=O)(=O)c3ccc(Cl)cc3)c2c1	-3.3	-4.8
CO[C@H]1/C=C/[C@@](C)(O)/C=C/C(=O)O[C@H](C)[C@@H](C)CC/C=C/1C	5.4	39.5*
COc1cc(N2C[C@H](OCC3CCOCC3)[C@H]3OCCC[C@H]32)ncn1	-4.6	-4.4
COc1cccc(Nc2nc(NCc3ccccc3)nc3c2cnn3C)c1	39.5*	-29.6
COc1ccc(NC(=O)C2CCCN(S(=O)(=O)N3CCC(C)CC3)C2)c(OC)c1 (stereo not given)	-5.3	-12.0
O=C1N[C@@H]2CN(S(=O)(=O)c3ccc(F)c(F)c3)CC[C@H]2CO1	-16.9	9.2
O=C1Cc2cc(S(=O)(=O)N3CCC([C@@H]4NC(=O)N[C@H]5OCCC[C@H]54)CC3)ccc2N1	2.4	-72.2
COc1ccc(C(CNC(=O)Cn2cnc3ccccc3c2=O)N(C)C)cc1 (stereo not given)	12.4	13.6
COCCN1C(=O)C(NC(=O)c2ccccc2)=CCC1(O)C(F)(F)F (stereo not given)	-9.1	-20.9
CS(=O)(=O)N1CCc2ccc(C(=O)Nc3ccc(F)cc3)cc21	-7.5	-27.2
O=C(Nc1cccc(S(=O)(=O)N2CCCC2)c1)c1ccc(OCC2CCCO2)cc1 (stereo not given)	35.6*	19.3
CSCCC(NC(=O)c1ccc2ccccc2n1)c1nc2ccccc2[nH]1 (stereo not given)	-9.6	-4.2
COc1ccccc1-n1ccn2cc(-c3ccc(C)c(C)c3)nc2c1=O	7.0	15.9
Cc1c(C)n(-c2ccccc2)c2ncn(CC(=O)NC(C)c3ccccc3)c(=O)c12 (stereo not given)	15.3	74.6*
O=C(Cn1cnc2ccccc2c1=O)c1c[nH]c2ccccc12	31.9*	43.7*
CCN1CCN(C(=O)c2n[nH]c3c2CCCCCC3)CC1	-6.0	-19.7
O=C(COc1ccc(Cl)cc1)Nc1noc(-c2cccs2)n1	31.2*	44.4*
COc1cccc(C(=O)N2CCC(=O)Nc3ccccc32)c1	0.8	3.9
Cc1noc(-c2ccc(-n3ncc(C(=O)NCc4ccccc4C)c3C)nc2)n1	-5.5	-4.7
COc1ccc(-n2nnnc2CNS(=O)(=O)c2ccccc2)cc1	-4.1	14.1
SMILES	USP28 inh	USP30 block
Nc1cccc(C2CN(Cc3ccnc(N4CCCC4)n3)CCO2)n1 (stereo not given)	-7.4	-48.4
CC1CCN(S(=O)(=O)N2CCCC(C(=O)NCc3ccccc3)C2)CC1 (stereo not given)	13.9	36.0*
COc1cccc2[nH]c3c(N4CCCC4)ncnc3c12	6.0	0.4
COc1cc(O)c2c(O)c3c(cc2c1)CC(C)OC3=O (stereo not given)	64.5*	-55.8
Cc1nc(-c2cnccn2)n(CC(=O)Nc2cccc(C#N)c2)c(=O)c1C	0.0	2.7
O=C(NCCCN1CCN(c2ccccc2F)CC1)c1nnc(Cc2ccc3c(c2)OCO3)o1	-2.5	-5.2
O=C(CN1CCC(c2nc3ccccc3[nH]2)CC1)Nc1ccc(F)cc1	-3.2	-14.1
Cc1cccc2c(C(=O)NC3CC3)cc(=O)[nH]c12	3.0	4.0
Cc1ccc(-c2nnc(NC(=O)c3ccco3)o2)cc1C	48.5*	14.6
COc1cc(NC(=O)CSc2nnc(-c3cc4ccccc4n3C)o2)cc(OC)c1	15.2	48.7*
COc1cc(-c2noc(-c3ccccc3C)n2)ccc1OCC(=O)NC(C)C	8.8	33.0*
Nc1ccc(NC(=O)c2cc3c(s2)CCC3)cc1[N+](=O)[O-]	30.7*	20.6
CC(C)=CCc1c2c(c3occ(-c4ccc(O)cc4)c(=O)c3c1O)C=CC(C)(C)O2	41.5*	56.5*
N#CC(=C\c1ccc(O)cc1)/C(C#N)=C/c1ccc(O)cc1	-21.5	-92.0
CC1CCC(C(C)C)C(OCC(O)CN2CCN(c3ccccn3)CC2)C1 (stereo not given)	7.4	10.5
Cc1nc2ccccc2nc1OCC(=O)Nc1cccc(C#N)c1	-2.1	-5.0
c1ccc(-c2[nH]ncc2CN2CCC3(CC2)Nc2ccccc2C2=NCCN23)cc1	-2.7	-48.7
